About 2,100 (0.53%) of roughly 400,000 compounds were called active. Inconclusive results (about 14%) are left out. How the calls were made is not given here. The full list was thinned out, with actives kept by preference.

The record followed here is ChEMBL document CHEMBL1201862, “PubChem BioAssay data set” (2004).

Sequence of Ataxin-2 (Homo sapiens) (Q99700 whole entry): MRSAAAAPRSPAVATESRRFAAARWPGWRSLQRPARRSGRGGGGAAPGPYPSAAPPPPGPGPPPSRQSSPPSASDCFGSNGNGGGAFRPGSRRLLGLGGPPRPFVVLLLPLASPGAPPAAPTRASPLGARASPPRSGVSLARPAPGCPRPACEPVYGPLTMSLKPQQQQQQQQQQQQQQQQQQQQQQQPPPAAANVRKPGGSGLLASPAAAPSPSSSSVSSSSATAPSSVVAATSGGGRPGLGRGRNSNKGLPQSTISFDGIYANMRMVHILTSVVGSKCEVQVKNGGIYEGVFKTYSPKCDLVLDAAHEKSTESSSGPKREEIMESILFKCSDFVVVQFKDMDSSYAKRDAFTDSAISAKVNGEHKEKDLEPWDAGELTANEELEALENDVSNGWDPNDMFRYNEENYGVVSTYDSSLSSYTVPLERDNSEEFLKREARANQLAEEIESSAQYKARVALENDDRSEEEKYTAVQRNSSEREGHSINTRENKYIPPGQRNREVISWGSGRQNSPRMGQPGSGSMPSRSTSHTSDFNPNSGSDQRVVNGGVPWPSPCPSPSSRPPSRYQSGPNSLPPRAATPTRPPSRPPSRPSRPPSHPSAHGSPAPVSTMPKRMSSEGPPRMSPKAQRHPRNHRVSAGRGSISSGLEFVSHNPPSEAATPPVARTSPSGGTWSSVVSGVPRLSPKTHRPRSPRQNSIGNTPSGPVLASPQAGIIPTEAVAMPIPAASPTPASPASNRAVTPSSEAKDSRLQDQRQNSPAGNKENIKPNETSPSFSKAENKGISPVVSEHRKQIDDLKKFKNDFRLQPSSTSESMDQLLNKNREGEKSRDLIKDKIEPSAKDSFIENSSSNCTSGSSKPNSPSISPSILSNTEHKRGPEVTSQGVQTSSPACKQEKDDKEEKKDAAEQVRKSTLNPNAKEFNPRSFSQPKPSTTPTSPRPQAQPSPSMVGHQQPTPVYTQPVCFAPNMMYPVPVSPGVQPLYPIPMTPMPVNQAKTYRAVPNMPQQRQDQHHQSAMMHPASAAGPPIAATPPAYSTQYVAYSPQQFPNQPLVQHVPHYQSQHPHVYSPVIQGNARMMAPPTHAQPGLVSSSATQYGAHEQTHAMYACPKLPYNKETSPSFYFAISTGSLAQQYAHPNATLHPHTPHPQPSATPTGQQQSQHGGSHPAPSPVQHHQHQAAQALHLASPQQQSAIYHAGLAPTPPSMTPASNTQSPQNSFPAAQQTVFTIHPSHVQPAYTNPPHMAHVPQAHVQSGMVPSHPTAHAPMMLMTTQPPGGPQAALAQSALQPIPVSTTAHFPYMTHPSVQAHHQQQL

The assay concerns the target Ataxin-2 (Homo sapiens) (UniProt Q99700). Nature of the assay: qHTS for Inhibitors of ATXN expression. It is filed as functional.
With `COc1ccccc1/N=C/c1c(C)c(C#N)c2nc3ccccc3n2c1O`, the Potency entry is “inactive”.

As to `CN(C)S(=O)(=O)c1cccc(NC(=O)Cn2cc(C(F)(F)F)cc(Cl)c2=O)c1`, the Potency result is “inactive”.

For the molecule `O=C(CN1C(=O)/C(=C\c2cccc(Br)c2)Oc2ccccc21)NCCCN1CCOCC1`, the Potency is 39.8 µM (active).

As to `CCO/C(O)=C(\C#N)c1cc(C)c2ccccc2n1`, the Potency entry is “inactive”.

For the molecule `COc1ccc(Cl)cc1NC(=O)C(OC)c1ccccc1` (centres undefined), the Potency result was “inactive”.

Turning to `COc1ccc(OC(C)C(=O)Nc2ccc(F)cc2F)cc1` (centres undefined), the Potency result was “inactive”.

Take `COc1cc(/C=C/C(=O)N2C(=O)c3cccc(N)c3C2=O)cc(OC)c1OC`: the Potency result is “inactive”.

For the molecule `Cc1ccc(CN2C(=O)C(=O)c3cc(Br)cc(C)c32)cc1`, the Potency was 39.8 µM (active).

`CC1=CC2=NC(=O)/C(=C/c3coc4ccccc4c3=O)C(=N)N2O1`: the Potency result is “inactive”.

On to `CC(=O)NS(=O)(=O)c1ccc(/N=c2\ssc3c2-c2cc(C)ccc2NC3(C)C)cc1`, for which the Potency was 39.8 µM (active).

In the case of `Cc1ccn2cc(-c3cc4ccccc4oc3=O)nc2c1`, the Potency result is “inactive”.

Regarding `O=C(O)c1ccc(/N=c2\oc3cc(O)ccc3cc2C(=O)NCc2ccccc2)cc1`, the Potency result was “inactive”.

As for `COc1ccc(-c2nc3c(-c4ccccc4)cnn3cc2C)cc1F`, the Potency entry is “inactive”.

For `CN(C)CC(C(=O)c1ccccc1)c1ccccc1` (centres undefined), the Potency is 20 µM (active).

Turning to `C=C(C)c1nc(Oc2ccccc2)nc(Oc2ccccc2)n1`, the Potency is 33.6 µM (active).

With `COc1ccc(-n2nc(C#N)c(Cl)cc2=O)cc1`, the Potency was 39.8 µM (active).

Consider `CC(C)c1ccc(C2=CC(c3ccc(C(C)C)cc3)n3nnnc3N2)cc1` (centres undefined), for which the Potency result was “inactive”.

For `NC(=O)c1ccc(Oc2ccc(Cl)cc2)c([N+](=O)[O-])c1`, the Potency entry was “inactive”.

Turning to `O=C(OCc1ccc(O)cc1)c1c(-c2ccsc2)oc2ccc(N3CCOCC3)cc12`, the Potency entry was “inactive”.

On to `COc1cccc(-c2ccc3c(N)c(C(=O)c4ccc(Br)cc4)sc3n2)c1`, for which the Potency entry was “inactive”.

With `COC(=O)c1c(C(=O)OC)c2c(-c3ccccc3)cc3cccc1n32`, the Potency entry is “inactive”.

For the molecule `N=C1SC(c2ccccc2)C(=O)N1c1ncc(Cc2ccccc2Cl)s1` (centres undefined), the Potency is 12.6 µM (active).

As for `Nc1c(N(CCC2=CCCCC2)C(=O)COc2ccc(F)cc2)c(=O)[nH]c(=O)n1Cc1ccccc1`, the Potency is 39.8 µM (active).

Regarding `COC(=O)c1ccccc1SCC(=O)Nc1ccc(N2CCOCC2)cc1`, the Potency entry was “inactive”.

In the case of `CC(=O)c1ccc(/N=c2\scc(C)n2C(C)C)cc1`, the Potency result was “inactive”.

On to `NCC12CC3CC(C1)CC(c1ccc(Br)cc1)(C3)C2`, for which the Potency is 25.1 µM (active).

Consider `COCCN(C(=O)Cc1cccs1)C(C(=O)NCc1ccc(OC)cc1)c1ccc(C(C)C)cc1` (centres undefined), for which the Potency is 39.8 µM (active).

Turning to `COc1ccc(C2C3=C(CC(C)(C)CC3=O)N(C)C3=C2C(=O)CC(C)(C)C3)cc1`, the Potency result was “inactive”.

As for `Nc1c(-c2ccc3c(c2)OCCO3)oc2ccccc2c1=O`, the Potency result was “inactive”.

Take `NC(c1ccccc1)c1csc(Nc2ccc(C(F)(F)F)cn2)n1` (centres undefined): the Potency was 35.5 µM (active).

On to `C=C(C)COc1ccc(-c2n[nH]cc2-c2ccc(OC)c(OC)c2)c(O)c1`, for which the Potency was 44.7 µM (active).

In the case of `O=C(N/N=C/c1sc(=O)n(Cc2ccc(Br)cc2)c1Cl)c1ccco1`, the Potency was 20 µM (active).

Regarding `CC(C)(C)c1ccc(C2=CC(c3ccccc3)n3ncnc3N2)cc1` (centres undefined), the Potency entry is “inactive”.

Consider `CC[C@@]1(O)C(=O)OCc2c1cc1n(c2=O)Cc2cc3c(CN(C)C)c(O)ccc3nc2-1`, for which the Potency result was “inactive”.

Take `CC(C)Oc1ccc(C(CCNCc2ccc(O)cc2)c2ccccc2)cc1` (centres undefined): the Potency is 39.8 µM (active).

With `COc1ccc(OC)c(/N=C/c2c(O)oc3ccccc3c2=O)c1`, the Potency result is “inactive”.

For `CN(CC(=O)Nc1ccccc1Cl)C(=O)COC(=O)c1nc(Cl)c(Cl)c(Cl)c1Cl`, the Potency was 28.2 µM (active).

Regarding `N#CC1(Nc2cccc(Br)c2)C(=O)Nc2ccccc21` (centres undefined), the Potency result was “inactive”.

Regarding `CC(OC(=O)Cn1cnc2c1c(=O)n(C)c(=O)n2C)C(=O)Nc1ccc(Cl)cc1` (centres undefined), the Potency result is “inactive”.

Take `COC(=O)COc1cccc2c(=O)n(CC(=O)N3CCCCC3)ccc12`: the Potency entry was “inactive”.

Turning to `O=C(NP(=O)(N1CCOCC1)N1CCOCC1)C1=C(N2CCOCC2)/C(=C\c2ccccc2)CC1`, the Potency result was “inactive”.

On to `COC(=O)[C@]12CCCCC=C1N(CCC1=CCCCC1)C(=O)[C@H](CC(=O)N1CCN(C(=O)c3ccco3)CC1)C2`, for which the Potency is 22.4 µM (active).

As for `Cc1c(N(C)S(=O)(=O)c2cc(C(=O)NCC3CCCO3)ccc2Cl)c(=O)n(-c2ccccc2)n1C` (centres undefined), the Potency entry was “inactive”.

`Cc1cccc(N2CC(c3nc4ccccc4n3C)CC2=O)c1C` (centres undefined): the Potency result is “inactive”.

Consider `Cc1ccc(C(=O)O)cc1N1C(=O)c2cccc3c([N+](=O)[O-])ccc(c23)C1=O`, for which the Potency result was “inactive”.

Take `O=C(CN(Cc1ccc(F)cc1)C(=O)CCC(=O)Nc1nccs1)NCc1ccccc1`: the Potency entry was “inactive”.

Take `c1ccc2c(Nc3ccc(N4CCOCC4)cc3)nc(N3CCOCC3)nc2c1`: the Potency entry was “inactive”.

Regarding `N#C/C(=C\c1c(Oc2ccccc2F)nc2ccccn2c1=O)C(=O)NC1CCS(=O)(=O)C1` (centres undefined), the Potency result was “inactive”.

In the case of `Cc1cc(C)cc(NC(=O)COC(=O)[C@@H](NC(=O)c2ccco2)C(C)C)c1`, the Potency entry was “inactive”.

For `CCN(CC)c1ccc2cc(C(=O)Nc3ccccn3)c(=O)oc2c1`, the Potency entry was “inactive”.

Take `Cc1ccc2nc(Cl)c(CNCc3ccccc3)cc2c1`: the Potency entry was “inactive”.

Turning to `CC(=O)Nc1sc2c(c1C(N)=O)CCN(Cc1ccccc1)C2`, the Potency entry is “inactive”.

Take `COc1ccc(C2CC(c3ccccc3)=NN2c2ccc(Cl)c(C(=O)O)c2)cc1` (centres undefined): the Potency result is “inactive”.

Turning to `CC1CCCCC1NC(=O)CN1C(=O)c2cccc(N)c2C1=O` (centres undefined), the Potency entry is “inactive”.

Take `CC(C)CC(=O)/C=C/n1c(=S)oc2ccccc21`: the Potency was 31.6 µM (active).

For the molecule `COc1ccc(CN(C(=O)COc2ccc(C)c(C)c2)C2CCS(=O)(=O)C2)cc1OC` (centres undefined), the Potency result was “inactive”.

In the case of `COc1ccc(Cc2c(-c3ccco3)nc3ccc(Br)cn23)c(C)c1`, the Potency is 20 µM (active).

For `FC(F)(F)c1cc(-c2cccs2)nc2ncnn12`, the Potency result is “inactive”.

`N=c1oc2cc(O)ccc2cc1C(=O)Nc1ccc(Cl)cc1`: the Potency entry was “inactive”.
